Paper PMC8769072, “Proteome‐scale mapping of binding sites in the unstructured regions of the human proteome” (Molecular Systems Biology, 2022)

B1: MCC, P23508 (peptide)
chain: LGRDLYPNLAEERSRW
B2: SH3YL1, Q96HL8 (peptide)
chain: YKLYPGLSSYHERVGN
B3: STAM, Q92783 (peptide)
chain: LYPSTSSLLTNHQHEG
B4: DHX34, Q14147 (peptide)
chain: GLYPQLAVPDAFNSSR
B5: GDPD4, Q6W3E5 (peptide)
chain: VVEGPWTLAALYPALP
B6: MIER2, Q8N344 (peptide)
chain: DMPFDELLALYGYEAS
B7: TSHZ1, Q6ZSZ6 (peptide)
chain: YPQDSLAQIKAVYANL
B8: LRRN1, Q6UXK5 (peptide)
chain: LYPPLINLWEGDSEKD
B9: WDFY4, Q6ZS81 (peptide)
chain: TPLWEETMLKAWQHYL
B10: TNKS1BP1, Q9C0C2 (peptide)
chain: AWIRDYSSGGSSRTLD
B11: MIR1-1HG, Q9H1L0 (peptide)
chain: SPASWERLLAYGWSHA
B12: NFKBIL1, Q9UBC1 (peptide)
chain: ELEDEWQEVMGRFEGD
B13: TPCN1, Q9ULQ1 (peptide)
chain: EWYEEHAREQEQQRQL
B14: GTPBP1, O00178 (peptide)
chain: SEQYDSLLRQMWERMD
B15: FSD1, Q9BTV5 (peptide)
chain: DDLSVEWDAMGGKVQD
B16: CPEB2, Q7Z5Q1 (peptide)
chain: DSLQDSWATAAGTSRI
B17: TP73, O15350 (peptide)
chain: STATSPDGGTTFEHLW
B18: CAMTA1, Q9Y6Y1 (peptide)
chain: SWLASYLADADALPSA
B19: TTC31, Q49AM3 (peptide)
chain: QLWHHDYLLGHLDDEG
B20: CBFA2T3, O75081 (peptide)
chain: HKLTEREWAEEWKHLN
B21: IRS1, P35568 (peptide)
chain: EDVKRHSSASFENVWL
B22: FNBP4, Q8N3X1 (peptide)
chain: EMGDWQEVWDENTGAY
B23: BCORL1, Q5H9F3 (peptide)
chain: VHDAVVNDNLETIWLL
B24: TONSL, Q96HA7 (peptide)
chain: HGRYAEALEQHWQELQ
B25: LENG8, Q96PV6 (peptide)
chain: DWSSQYSMVAGAGREN
B26: NUP62, P37198 (peptide)
chain: WSLELEDQERHFLQQA
B27: FOXP1, Q9H334 (peptide)
chain: TELQQLWKEVTSAHTA
B28: SOWAHC, Q53LP3 (peptide)
chain: SSGGGSVTLDPLEHAW
B29: HSF2, Q03933 (peptide)
chain: SENESLWKEVSELRAK
B30: RIMBP3, Q9UFD9 (peptide)
chain: AGSQAQELAEAWEGAR
B31: CACNA1H, O95180 (peptide)
chain: LSGEHAYLQSSWNLLD
B32: ARHGAP18, Q8N392 (peptide)
chain: ELEEEWLKEAGLSNLF
B33: GPATCH2L, Q9NWQ4 (peptide)
chain: SEQNKLGELWEEMALS
B34: NR3C2, P08235 (peptide)
chain: SLPEGLDMERRWGQVS
B35: ZFHX4, Q86UP3 (peptide)
chain: GHPELSEAELQQLYAS
B36: CHTF18, Q8WVB6 (peptide)
chain: PPPSPEDLAELWGHGV
B37: FAM186B, Q8IYM0 (peptide)
chain: WEEEFGREMRRQLWLE
B38: CBFA2T2, O43439 (peptide)
chain: LTEREWADEWKHLDHA
B39: EVI5, O60447 (peptide)
chain: VKDLEEHWQRHLARTT
B40: SUGP1, Q8IWZ8 (peptide)
chain: DMQLLWEKAVQQHQHG
B41: TBC1D15, Q8TC07 (peptide)
chain: LNSYEAEWDMVNTVSF
B42: SMG7, Q92540 (peptide)
chain: VLMESLKSIWSSSMMH
B43: NEDD9, Q14511 (peptide)
chain: GGLEGWWLASLHGRQG
B44: HECW2, Q9P2P5 (peptide)
chain: SATVPDQEELGEVWQR
B45: ELOA2, Q8IYF1 (peptide)
chain: DLSEAWMQANYDPLSD
B46: RIMBP2, O15034 (peptide)
chain: RMDEAWEQSRAPGPVH
B47: IRF5, Q13568 (peptide)
chain: ELHHIWQSQQRLQPVA
B48: PPP1R9B, Q96SB3 (peptide)
chain: RMEKLEGYWGEAQSLA
B49: AATF, Q9NY61 (peptide)
chain: DPNDQVAMGRQWLAIQ
B50: ARHGAP27, Q6ZUM4 (peptide)
chain: DSHVSLETEWGQYWDE
B51: C9orf131, Q5VYM1 (peptide)
chain: STPLPEPHIDLELVWR
B52: PIP5K1C, O60331 (peptide)
chain: KLEHTWKALVHDGDTV
B53: SYCE3, A1L190 (peptide)
chain: EMEKNWQELLHETKQR
B54: WDR13, Q9H1Z4 (peptide)
chain: MAAVWQQVLAVDARYN
B55: KRT77, Q7Z794 (peptide)
chain: DAEERGEQALQDAWQK
B56: AGGF1, Q8N302 (peptide)
chain: EVQTENHAPWSISDYF
B57: SPIDR, Q14159 (peptide)
chain: GAAASLSEAWLRAGEG
B58: ETV5, P41161 (peptide)
chain: QLQEAWLAEAQVPDDE
B59: DENND2D, Q9H6A0 (peptide)
chain: DFSSLLHALSFEQILQ
B60: SNTA1, Q13424 (peptide)
chain: LQALLAATSTAGSQDI
B61: EGFR, P00533 (peptide)
chain: SGTAGAALLALLAALA
B62: SLC22A12, Q96S37 (peptide)
chain: MAFSELLDLVGGLGRF

The binders below were run against PDCD6IP 360-702, Q8WUM4.
Chain of PDCD6IP 360-702, Q8WUM4 (Q8WUM4 360-702): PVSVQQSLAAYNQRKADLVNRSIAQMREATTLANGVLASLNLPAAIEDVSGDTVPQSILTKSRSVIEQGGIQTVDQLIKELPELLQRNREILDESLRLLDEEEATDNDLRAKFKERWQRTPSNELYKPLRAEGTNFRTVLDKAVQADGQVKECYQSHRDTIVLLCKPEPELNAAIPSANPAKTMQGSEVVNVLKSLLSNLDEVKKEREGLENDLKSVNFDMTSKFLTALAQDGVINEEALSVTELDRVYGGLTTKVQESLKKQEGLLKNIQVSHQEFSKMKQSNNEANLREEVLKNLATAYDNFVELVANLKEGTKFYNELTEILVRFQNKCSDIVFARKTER

| Binder | selected by phage display |
| --- | --- |
| B1 | confidence 3 (active) |
| B2 | confidence 3 (active) |
| B3 | confidence 3 (active) |
| B4 | confidence 2 (active) |
| B5 | confidence 3 (active) |
| B6 | confidence 2 (active) |
| B7 | confidence 2 (active) |
| B8 | confidence 4 (active) |

Each binder was assayed against PEX14 16-84, O75381.
Chain of PEX14 16-84, O75381 (O75381 16-84): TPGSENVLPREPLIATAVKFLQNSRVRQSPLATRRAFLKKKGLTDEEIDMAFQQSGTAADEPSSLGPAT

| Binder | selected by phage display |
| --- | --- |
| B9 | confidence 2 (active) |
| B10 | confidence 2 (active) |
| B11 | confidence 3 (active) |
| B12 | confidence 4 (active) |
| B13 | confidence 2 (active) |
| B14 | confidence 2 (active) |
| B15 | confidence 4 (active) |
| B16 | confidence 3 (active) |
| B17 | confidence 3 (active) |
| B18 | confidence 3 (active) |
| B19 | confidence 2 (active) |
| B20 | confidence 3 (active) |
| B21 | confidence 3 (active) |
| B22 | confidence 3 (active) |
| B23 | confidence 3 (active) |
| B24 | confidence 4 (active) |
| B25 | confidence 3 (active) |
| B26 | confidence 2 (active) |
| B27 | confidence 3 (active) |
| B28 | confidence 3 (active) |
| B29 | confidence 3 (active) |
| B30 | confidence 2 (active) |
| B31 | confidence 2 (active) |
| B32 | confidence 2 (active) |
| B33 | confidence 3 (active) |

| Binder | selected by phage display |
| --- | --- |
| B34 | confidence 2 (active) |
| B35 | confidence 2 (active) |
| B36 | confidence 3 (active) |
| B37 | confidence 2 (active) |
| B38 | confidence 4 (active) |
| B39 | confidence 3 (active) |
| B40 | confidence 2 (active) |
| B41 | confidence 2 (active) |
| B42 | confidence 3 (active) |
| B43 | confidence 4 (active) |
| B44 | confidence 3 (active) |
| B45 | confidence 3 (active) |
| B46 | confidence 2 (active) |
| B47 | confidence 3 (active) |
| B48 | confidence 3 (active) |
| B49 | confidence 3 (active) |
| B50 | confidence 3 (active) |
| B51 | confidence 2 (active) |
| B52 | confidence 3 (active) |
| B53 | confidence 2 (active) |
| B54 | confidence 3 (active) |
| B55 | confidence 2 (active) |
| B56 | confidence 2 (active) |
| B57 | confidence 2 (active) |
| B58 | confidence 3 (active) |

These binders were tested against SIN3A 295-383, Q96ST3.
Chain of SIN3A 295-383, Q96ST3 (Q96ST3 295-383): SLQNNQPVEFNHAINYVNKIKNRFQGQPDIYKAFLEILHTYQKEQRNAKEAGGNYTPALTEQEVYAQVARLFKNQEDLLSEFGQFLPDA

| Binder | selected by phage display |
| --- | --- |
| B59 | confidence 2 (active) |
| B60 | confidence 2 (active) |
| B61 | confidence 2 (active) |
| B62 | confidence 2 (active) |
